The whole screen tested about 310,000 compounds, of which about 2,200 (0.71%) showed an effect of 50% or more. Effects have a minus sign here. Many of the other results were omitted from the sample, so strong results are more common in it than they were.
target: human ether-à-go-go-related gene (hERG) potassium channel (human, UniProt Q12809); assay: primary screen, population patch clamp on CHO cells stably expressing hERG; higher = less effect of the substance
Sequence (Q12809 whole entry, looked up): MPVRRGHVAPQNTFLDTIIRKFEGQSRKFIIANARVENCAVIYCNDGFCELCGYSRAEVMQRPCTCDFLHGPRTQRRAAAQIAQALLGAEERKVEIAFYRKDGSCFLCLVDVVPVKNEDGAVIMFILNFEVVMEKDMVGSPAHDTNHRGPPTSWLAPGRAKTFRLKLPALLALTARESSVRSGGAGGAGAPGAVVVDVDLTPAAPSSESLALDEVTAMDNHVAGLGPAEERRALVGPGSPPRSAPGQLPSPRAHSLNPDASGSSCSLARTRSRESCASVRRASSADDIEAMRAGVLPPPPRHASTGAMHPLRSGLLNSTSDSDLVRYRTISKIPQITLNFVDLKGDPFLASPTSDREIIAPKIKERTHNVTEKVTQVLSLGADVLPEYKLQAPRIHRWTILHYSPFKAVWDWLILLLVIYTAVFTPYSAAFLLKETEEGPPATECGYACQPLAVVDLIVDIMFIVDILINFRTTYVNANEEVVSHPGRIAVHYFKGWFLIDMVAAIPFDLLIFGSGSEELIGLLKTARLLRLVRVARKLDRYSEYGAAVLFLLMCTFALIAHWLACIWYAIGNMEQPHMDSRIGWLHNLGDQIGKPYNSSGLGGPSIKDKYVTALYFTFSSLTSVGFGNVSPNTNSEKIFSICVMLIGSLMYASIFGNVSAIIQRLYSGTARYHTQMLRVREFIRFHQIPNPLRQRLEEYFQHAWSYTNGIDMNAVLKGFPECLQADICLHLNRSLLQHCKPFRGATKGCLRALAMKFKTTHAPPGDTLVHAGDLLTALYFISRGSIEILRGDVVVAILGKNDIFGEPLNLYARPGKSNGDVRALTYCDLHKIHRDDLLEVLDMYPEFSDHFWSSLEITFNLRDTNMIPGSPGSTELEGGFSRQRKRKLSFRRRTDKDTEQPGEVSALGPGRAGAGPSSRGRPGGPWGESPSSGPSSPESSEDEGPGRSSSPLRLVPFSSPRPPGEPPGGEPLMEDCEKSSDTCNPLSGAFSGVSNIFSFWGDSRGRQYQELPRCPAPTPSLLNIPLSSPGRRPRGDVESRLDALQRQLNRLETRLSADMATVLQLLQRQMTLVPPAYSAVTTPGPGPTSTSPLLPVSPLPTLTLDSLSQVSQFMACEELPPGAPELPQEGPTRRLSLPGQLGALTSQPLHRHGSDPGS

Row | SMILES | hERG current change (%, negative = inhibition) at 1uM
1 | CCCCCn1c(N)c(C(=O)NCCN2CCOCC2)c2nc3ccccc3nc21 | -0.506%
2 | CC1(C)CC(=O)C2=C(C1)N(c1ccc(F)cc1)C(N)=C(C#N)C2c1cccs1 (stereo not shown) | 4.89%
3 | Cc1ccc(CN2CCN(CCCn3cccn3)CC2CCO)cc1 (stereo not shown) | -23.7%
4 | Cc1oc(-c2ccc(Cl)cc2)nc1CN1CCC(C(=O)N2CCc3ccccc3C2)CC1 | -56.7%
5 | O=C(/C=C/c1ccccc1)Nc1cc(S(=O)(=O)N2CCOCC2)ccc1N1CCCC1 | 15.7%
6 | Oc1ccc(/C=N/N2CCCCC2)cc1O | 14.2%
7 | Cc1c(C(=O)OCC(=O)N2c3ccccc3CC2C)oc2ccccc12 (stereo not shown) | 14.6%
8 | CCCc1cc(=O)oc2cc(C)cc(OCC(=O)NCc3ccncc3)c12 | -48%
9 | COc1ccc(N2CCN(C(=O)c3ccc(N4CCCCS4(=O)=O)cc3)CC2)cc1 | 10.7%
10 | Cc1cc(C)n(-c2nc(C)nc(NCc3ccccc3)n2)n1 | -61.6%
11 | COc1cccc(-c2nc3n(n2)C(c2ccc4c(c2)OCO4)C(C(N)=O)=C(C)N3)c1 (stereo not shown) | 6.43%
12 | COc1ccccc1Nc1nc(N)nc(CN2CC(C)CC(C)C2)n1 (stereo not shown) | -70.8%
13 | COc1ccc(C(=O)C2CCN(C(=O)c3ccc(C)cc3)CC2)cc1 | -47.7%
14 | COc1cc(/C=c2\sc3n(c2=O)CCCN=3)ccc1O | 13.5%
15 | Br.N=c1n(CCN2CCCCC2)c2ccccc2n1CC(=O)c1ccc(Cl)c(Cl)c1 | -14.7%
16 | C#CC1CN(Cc2ccccc2)CC(C#C)N1C.Cl (stereo not shown) | 15.1%
17 | Cc1cc(C)cc(N2C(=O)CC(c3ccccc3)CC2=O)c1 | 10.3%
18 | Cc1nc2c(ccc3nc(NC(=O)c4ccc(S(=O)(=O)N(C)C)cc4)sc32)s1 | 16.4%
19 | CC(=O)Nc1ccc(S(=O)(=O)N2CCN(c3nc(C)cc(C)n3)CC2)cc1 | 14.9%
20 | CCN(CC)CCOC(=O)c1ccc(NC(=O)/C=C/c2cccs2)cc1.Cl | -53.5%
21 | Oc1ccc(N2CCN(c3ccnc4cc(Cl)ccc34)CC2)cc1 | 5.36%
22 | COc1ccc(C(=O)C[n+]2cc(-c3ccc(OC)cc3)n3c2CCCC3)cc1.[Br-] | 11.5%
23 | CCOC(=O)c1c(CN2CCN(c3ccccc3)CC2)oc2ccc(O)cc12 | 12.6%
24 | O=C(NCC1COc2ccccc2O1)c1ccc(NC(=O)c2ccco2)cc1 (stereo not shown) | -1.42%
25 | Cl.Fc1ccccc1CNCCC(Cc1ccccc1)c1ccc2c(c1)OCO2 (stereo not shown) | 10.8%
26 | COc1cc(N(Cc2ccccc2)Cc2ccccc2)c2ncn(C(C)C)c2c1 | 8.78%
27 | Cc1cccc(OCC(=O)N2CCC3(CC2)CC(=O)c2ccccc2O3)c1 | -6.58%
28 | Cc1ccc(NP(=O)(Oc2ccccc2F)Oc2ccccc2F)cc1 | -1.69%

Row | SMILES | hERG current change (%, negative = inhibition) at 1uM
29 | COc1ccc(C(=O)N/C(=C\c2ccccc2)C(=O)N2CCOCC2)cc1 | 9.79%
30 | O=C(c1cc2cc(F)ccc2[nH]1)N(Cc1cccnc1)CC1CCCN(C2CCCCC2)C1 (stereo not shown) | -81%
31 | O=C(COc1ccc(Br)cc1F)NC1CCN(Cc2ccccc2)CC1 | -64.8%
32 | N#Cc1ccccc1OCCCNC1CCCC1.O=C(O)C(=O)O | 2.23%
33 | CN1C(=O)c2oc3ccccc3c(=O)c2C1c1ccncc1 (stereo not shown) | 5.81%
34 | O=C(CN1CCN(C(=O)C2COc3ccccc3O2)CC1)Nc1ccc(F)cc1 (stereo not shown) | -63.5%
35 | O=C(Nc1ccc(F)cc1)N1CCN(CCc2ccccc2)CC1 | -9.52%
36 | CC1CCCCN1CCCNC(=O)c1nn(C)c2c1CSc1ccccc1-2 (stereo not shown) | -23.4%
37 | COc1ccccc1NC(=O)COC(=O)/C=C/c1ccc2c(c1)OCO2 | 9.01%
38 | Clc1ccccc1Cc1noc(CN2CCCCC2CCc2ccccn2)n1 (stereo not shown) | -3.35%
39 | Cc1ccc(S(=O)(=O)NC(C)C(=O)NC2CCCCCC2)cc1 (stereo not shown) | -2.05%
40 | Cc1cc2nc(-c3ccc(SCc4ccc(C(=O)O)cc4)nc3)[nH]c2cc1C | 14.5%
41 | O=C(NCCn1cccn1)c1ccc(OC2CCN(CCc3ccccc3)CC2)cc1 | -1.71%
42 | CCOC(=O)N1CCN(Cc2nc(N)nc(Nc3ccc(Cl)cc3)n2)CC1 | -22.7%
43 | COc1ccc(C2(c3cccc(O)c3OC)CCN(C(C)=O)CC2)cc1O | 17.8%
44 | O=C(Nc1ccccc1N1CCCCC1)c1cc(S(=O)(=O)N2CCOCC2)ccc1Cl | 7.72%
45 | Fc1ccc(NC(=S)N2CCN(C/C=C/c3ccccc3)CC2)c(F)c1 | 13%
46 | COc1ccc(Nc2nc(N)nc(CN3CCc4ccccc4C3)n2)cc1 | -23.3%
47 | Cl.O=C(c1ccco1)N1CCN(CCCCOc2ccc(F)cc2)CC1 | -74.8%
48 | O=C(c1cccc(C(F)(F)F)c1)N1CCN(CCc2ccccc2)CC1 | 1.81%
49 | CCc1ccc2nc(Nc3nc(COC)cc(=O)[nH]3)nc(C)c2c1 | -64.8%
50 | CCN(CC)C(=O)C(=O)c1ccn(-c2c(C)csc2C(=O)OC)c1 | 7.53%
51 | CCOC(=O)C1(CC2CC2)CCN(Cc2cn[nH]c2-c2ccccc2)CC1 | -65.5%
52 | CCc1ccc(CN2CCC(n3nccc3NC(=O)c3ccc4c(c3)OCO4)CC2)cc1 | -58.4%
53 | O=C(Cn1nc(C(F)F)cc1C1CC1)NCCC1=CCCCC1 | 9.48%
54 | COc1ccccc1CNC(=O)C1(c2ccc(Cl)cc2)CC1 | 0.547%
55 | Cc1ccccc1-c1nc2ccc(Cl)cc2c(=O)n1O | 15.4%

— paper PMC4336329 (PLoS ONE, 2015)
